SMILES strings stand for the structures. Calls of active or inactive are those of the source.

Assay [1] deals with PRMT1 (protein arginine N-methyltransferase 1). Briefly: PRMT1 binders on small-molecule microarrays, primary screen, biochemical, small-molecule microarray, 635 nm fluorescence (AID 1088).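 Also: binding of Prmt1 protein to compounds spotted on small-molecule microarray slides.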 The settings on record: small-molecule microarray binding, higher = more signal.
Assay [2] can be described thus: yeast growth modulation, basal conditions, primary screen, YJM789 clinical isolate, OD600, 24 h (AID 1089).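 Also: growth of clinical yeast isolate S. cerevisiae YJM 789 seeded 1000 cells per well; test concentration not given here.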 The settings on record: S. cerevisiae YJM789 growth, higher = more signal, called active from +8 up or from −8 down.
The nature of assay [3]: fission yeast growth modulation, primary screen, strain 972, OD600, 24 h, no modulator (AID 1090).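 Also: basal condition with compound alone and no growth modifier present; test concentration not given here.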 To be noted: S. pombe 972 growth, higher = more signal, called active from +8 up or from −8 down.
The nature of assay [4]: S. cerevisiae growth modulation with rapamycin, primary screen, strain BY4716, OD600, 96 h (AID 1091). Also: test concentration not given here. To be noted: higher = more signal, called active from +8 up or from −8 down.
The target in assay [5] is Torsin-1A-interacting protein 2 (Homo sapiens) (UniProt Q8NFQ8). The experiment in a line: LULL1 binders on small-molecule microarray, primary screen, cell lysate, human LULL1 lysate, 635/667 nm fluorescence (AID 1092).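 Also: probe is lysate of COS7 cells overexpressing human LULL1; score merges per-feature 667 nm fluorescence with signal-to-noise.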 The settings on record: hLULL1 lysate binding, 635 nm fluorescence, higher = more signal.
Assay [6] in a line: E. coli growth modulation, two-sided OD650, primary screen, E. coli filamentation project, strain DRC41, 24 h (AID 1093).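 Also: MC1000 strain lacking acrAB efflux and sulA so SOS filamentation is blocked; test concentration not given here.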 To be noted: OD650, 24 h, higher = more signal, called active from +8 up or from −8 down.
Assay [7] is described as follows: small-molecule microarray binders of probe aLefty2, primary screen, biochemical, biotinylated probe, 635/667 nm fluorescence (AID 1094).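 Also: score merges spot fluorescence near 667 nm with spot signal-to-noise ratio.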 The settings on record: higher = more signal.
The subject of assay [8] is Noggin (protein binding on small-molecule microarray). Briefly: Noggin binders on small-molecule microarray, primary screen, biochemical, 635/667 nm fluorescence (AID 1095).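 Also: score merges 667 nm feature fluorescence with signal to noise over triplicate slides.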 To be noted: 635 nm fluorescence, higher = more signal.
Assay [9] deals with Neurogenic locus notch homolog protein 3 (Homo sapiens) (UniProt Q9UM47). The experiment in a line: NOTCH3 binders on small-molecule microarray, primary screen, biochemical, 635/667 nm fluorescence (AID 1096). To be noted: NOTCH3 binding, 635 nm fluorescence, higher = more signal.
A short description of assay [10]: small-molecule microarray binders of probe aEGFR, primary screen, biochemical, biotinylated probe, 635/667 nm fluorescence (AID 1097).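 Also: probe is a biotinylated anti-EGFR antibody binding compounds printed on slides; score combines fluorescence near 667 nm and signal to noise of each spot.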 The settings on record: higher = more signal.
The subject of assay [11] is Plasmodium falciparum Sir2 (PF13_0152, Sir2A). Briefly: pfSir2 binders on small-molecule microarrays, primary screen, biochemical, small-molecule microarray, 635 nm fluorescence (AID 1098).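 Also: score merges spot fluorescence intensity with its signal-to-noise ratio.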 To be noted: small-molecule microarray binding, fluorescence 635 nm; higher = more signal.
A short description of assay [12]: small-molecule microarray binders of probe aDKK1, primary screen, biochemical, biotinylated probe, 635/667 nm fluorescence (AID 1099).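 Also: score merges 667nm spot fluorescence with signal to noise across triplicate slides; reference of the scale not given here.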 The settings on record: higher = more signal.
Assay [13] can be described thus: small-molecule microarray binders of probe aCHRDL2, primary screen, biochemical, biotinylated probe, 635/667 nm fluorescence (AID 1100). The settings on record: higher = more signal.
Assay [14] is described as follows: splicing luciferase reporter signal modulators, primary screen, spliceosome inhibition project, cell-based, HEK293, splice +/- reporter (AID 1101).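 Also: HEK293 cells carrying a splicing-competent luciferase reporter gene; test concentration not given here.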 To be noted: luminescence, 24 h, higher = more signal, called active from +8 up or from −8 down.
Assay [15] has as its target Fibroblast growth factor 10 (Homo sapiens) (UniProt O15520). Briefly: FGF10 binders on small-molecule microarrays, primary screen, biochemical, small-molecule microarray, 635 nm fluorescence (AID 1102). The settings on record: FGF10 binding, fluorescence 635 nm, higher = more signal.
Assay [16] has as its system glycogen synthase kinase-3 (GSK3A per assay name; protocol says GSK3B). The experiment in a line: GSK3 binders on small-molecule microarrays, primary screen, biochemical, small-molecule microarray, 635 nm fluorescence, GSK3A (AID 1103). Also: the record names both GSK3A and GSK3B. The settings on record: small-molecule microarray binding, fluorescence 635 nm; higher = more signal.
Assay [17] concerns the target Epidermal growth factor receptor (Homo sapiens) (UniProt P00533). Briefly: EGFR binders on small-molecule microarrays, primary screen, biochemical, small-molecule microarray, 635 nm fluorescence (AID 1104).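 Also: score merges 667 nm emission intensity with spot signal to noise over triplicate slides.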 The settings on record: EGFR binding, higher = more signal.
Assay [18] has as its target Follistatin-related protein 3 (Homo sapiens) (UniProt O95633). The experiment in a line: FSTL3 binders on small-molecule microarrays, primary screen, biochemical, small-molecule microarray, 635 nm fluorescence (AID 1105).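 Also: score merges emission near 667 nm and signal to noise per printed spot across three slides.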 The settings on record: FSTL3 binding, higher = more signal.
The target in assay [19] is Dickkopf-related protein 1 (Homo sapiens) (UniProt O94907). The experiment in a line: DKK1 binders on small-molecule microarrays, primary screen, biochemical, small-molecule microarray, 635 nm fluorescence scan (AID 1106).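 Also: score merges emission near 667 nm with signal to noise over three replicate slides.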 The settings on record: DKK1 binding, higher = more signal.
In assay [20] the test system is Inhibin beta A chain (activin A). The experiment in a line: INHBA (activin A) binders on microarrays, primary screen, biochemical, small-molecule microarray, 635 nm fluorescence scan (AID 1107).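 Also: mouse activin A protein probed at 4.33 µg/mL on printed slides; score merges bound-protein fluorescence near 667 nm with spot signal-to-noise.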 To be noted: small-molecule microarray binding, higher = more signal.

Dickkopf-related protein 1 (Homo sapiens), sequence (O94907 whole entry, looked up): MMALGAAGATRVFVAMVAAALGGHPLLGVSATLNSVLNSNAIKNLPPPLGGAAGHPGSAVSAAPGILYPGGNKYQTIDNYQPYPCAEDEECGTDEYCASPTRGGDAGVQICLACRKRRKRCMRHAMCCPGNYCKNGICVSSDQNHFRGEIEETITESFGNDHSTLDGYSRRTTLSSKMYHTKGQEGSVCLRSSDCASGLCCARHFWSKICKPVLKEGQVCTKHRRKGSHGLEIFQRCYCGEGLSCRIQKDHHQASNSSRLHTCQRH
Torsin-1A-interacting protein 2 (Homo sapiens), sequence (Q8NFQ8 whole entry, looked up): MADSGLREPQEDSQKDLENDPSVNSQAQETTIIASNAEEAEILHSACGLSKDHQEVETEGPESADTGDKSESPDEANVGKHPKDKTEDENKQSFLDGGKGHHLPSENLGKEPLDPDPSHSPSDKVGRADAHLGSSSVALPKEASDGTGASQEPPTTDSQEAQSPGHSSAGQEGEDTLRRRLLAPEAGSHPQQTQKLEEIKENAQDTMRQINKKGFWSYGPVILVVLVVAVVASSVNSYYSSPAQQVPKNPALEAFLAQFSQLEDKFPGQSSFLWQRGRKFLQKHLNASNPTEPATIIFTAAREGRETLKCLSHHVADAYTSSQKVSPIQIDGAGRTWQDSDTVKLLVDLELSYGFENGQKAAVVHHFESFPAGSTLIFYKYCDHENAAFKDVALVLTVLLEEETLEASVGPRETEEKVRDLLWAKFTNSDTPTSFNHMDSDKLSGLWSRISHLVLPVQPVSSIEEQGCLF
Epidermal growth factor receptor (Homo sapiens), sequence (P00533 whole entry, looked up): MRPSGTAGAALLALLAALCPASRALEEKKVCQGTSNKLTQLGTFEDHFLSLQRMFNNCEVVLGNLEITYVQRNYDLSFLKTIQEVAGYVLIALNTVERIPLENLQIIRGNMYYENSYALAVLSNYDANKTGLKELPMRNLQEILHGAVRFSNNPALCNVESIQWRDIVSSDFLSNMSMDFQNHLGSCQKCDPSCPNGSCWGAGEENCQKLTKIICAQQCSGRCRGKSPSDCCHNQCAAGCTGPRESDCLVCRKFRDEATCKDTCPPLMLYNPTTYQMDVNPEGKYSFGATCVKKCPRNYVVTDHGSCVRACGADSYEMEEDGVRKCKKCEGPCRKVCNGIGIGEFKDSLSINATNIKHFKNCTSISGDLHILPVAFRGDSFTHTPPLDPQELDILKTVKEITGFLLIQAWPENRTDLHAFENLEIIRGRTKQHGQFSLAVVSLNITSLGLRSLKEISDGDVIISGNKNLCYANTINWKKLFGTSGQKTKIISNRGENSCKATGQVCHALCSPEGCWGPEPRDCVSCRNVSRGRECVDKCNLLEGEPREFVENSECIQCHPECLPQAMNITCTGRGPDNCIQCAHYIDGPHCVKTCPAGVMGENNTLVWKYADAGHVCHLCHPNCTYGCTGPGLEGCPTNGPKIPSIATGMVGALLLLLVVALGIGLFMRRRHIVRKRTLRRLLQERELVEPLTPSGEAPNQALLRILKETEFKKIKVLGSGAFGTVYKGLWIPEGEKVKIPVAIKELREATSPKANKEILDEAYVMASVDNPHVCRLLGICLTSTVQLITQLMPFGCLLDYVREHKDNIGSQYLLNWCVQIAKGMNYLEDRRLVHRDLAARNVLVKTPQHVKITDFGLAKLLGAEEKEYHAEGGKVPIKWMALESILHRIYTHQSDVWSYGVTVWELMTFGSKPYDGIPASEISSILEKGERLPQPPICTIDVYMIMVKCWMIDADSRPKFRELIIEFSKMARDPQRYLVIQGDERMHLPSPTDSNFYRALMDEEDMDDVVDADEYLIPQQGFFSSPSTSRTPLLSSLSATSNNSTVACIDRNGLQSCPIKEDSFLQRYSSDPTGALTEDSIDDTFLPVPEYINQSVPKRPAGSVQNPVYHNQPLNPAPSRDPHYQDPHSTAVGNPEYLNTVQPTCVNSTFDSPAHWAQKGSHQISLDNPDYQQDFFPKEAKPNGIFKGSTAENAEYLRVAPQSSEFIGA
Follistatin-related protein 3 (Homo sapiens), sequence (O95633 whole entry, looked up): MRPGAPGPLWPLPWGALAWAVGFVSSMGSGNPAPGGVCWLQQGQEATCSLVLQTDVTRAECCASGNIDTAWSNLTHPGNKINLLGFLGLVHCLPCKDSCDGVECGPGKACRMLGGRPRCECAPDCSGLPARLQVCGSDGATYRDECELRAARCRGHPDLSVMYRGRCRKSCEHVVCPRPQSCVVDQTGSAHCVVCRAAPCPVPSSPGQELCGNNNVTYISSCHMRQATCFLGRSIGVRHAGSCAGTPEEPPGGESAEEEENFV
Fibroblast growth factor 10 (Homo sapiens), sequence (O15520 whole entry, looked up): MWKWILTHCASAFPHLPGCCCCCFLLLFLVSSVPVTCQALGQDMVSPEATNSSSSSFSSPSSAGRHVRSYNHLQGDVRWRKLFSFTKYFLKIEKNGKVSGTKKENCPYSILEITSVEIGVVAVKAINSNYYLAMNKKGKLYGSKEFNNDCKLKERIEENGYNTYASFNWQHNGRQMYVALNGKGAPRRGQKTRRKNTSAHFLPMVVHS
Neurogenic locus notch homolog protein 3 (Homo sapiens), sequence (Q9UM47 whole entry, looked up): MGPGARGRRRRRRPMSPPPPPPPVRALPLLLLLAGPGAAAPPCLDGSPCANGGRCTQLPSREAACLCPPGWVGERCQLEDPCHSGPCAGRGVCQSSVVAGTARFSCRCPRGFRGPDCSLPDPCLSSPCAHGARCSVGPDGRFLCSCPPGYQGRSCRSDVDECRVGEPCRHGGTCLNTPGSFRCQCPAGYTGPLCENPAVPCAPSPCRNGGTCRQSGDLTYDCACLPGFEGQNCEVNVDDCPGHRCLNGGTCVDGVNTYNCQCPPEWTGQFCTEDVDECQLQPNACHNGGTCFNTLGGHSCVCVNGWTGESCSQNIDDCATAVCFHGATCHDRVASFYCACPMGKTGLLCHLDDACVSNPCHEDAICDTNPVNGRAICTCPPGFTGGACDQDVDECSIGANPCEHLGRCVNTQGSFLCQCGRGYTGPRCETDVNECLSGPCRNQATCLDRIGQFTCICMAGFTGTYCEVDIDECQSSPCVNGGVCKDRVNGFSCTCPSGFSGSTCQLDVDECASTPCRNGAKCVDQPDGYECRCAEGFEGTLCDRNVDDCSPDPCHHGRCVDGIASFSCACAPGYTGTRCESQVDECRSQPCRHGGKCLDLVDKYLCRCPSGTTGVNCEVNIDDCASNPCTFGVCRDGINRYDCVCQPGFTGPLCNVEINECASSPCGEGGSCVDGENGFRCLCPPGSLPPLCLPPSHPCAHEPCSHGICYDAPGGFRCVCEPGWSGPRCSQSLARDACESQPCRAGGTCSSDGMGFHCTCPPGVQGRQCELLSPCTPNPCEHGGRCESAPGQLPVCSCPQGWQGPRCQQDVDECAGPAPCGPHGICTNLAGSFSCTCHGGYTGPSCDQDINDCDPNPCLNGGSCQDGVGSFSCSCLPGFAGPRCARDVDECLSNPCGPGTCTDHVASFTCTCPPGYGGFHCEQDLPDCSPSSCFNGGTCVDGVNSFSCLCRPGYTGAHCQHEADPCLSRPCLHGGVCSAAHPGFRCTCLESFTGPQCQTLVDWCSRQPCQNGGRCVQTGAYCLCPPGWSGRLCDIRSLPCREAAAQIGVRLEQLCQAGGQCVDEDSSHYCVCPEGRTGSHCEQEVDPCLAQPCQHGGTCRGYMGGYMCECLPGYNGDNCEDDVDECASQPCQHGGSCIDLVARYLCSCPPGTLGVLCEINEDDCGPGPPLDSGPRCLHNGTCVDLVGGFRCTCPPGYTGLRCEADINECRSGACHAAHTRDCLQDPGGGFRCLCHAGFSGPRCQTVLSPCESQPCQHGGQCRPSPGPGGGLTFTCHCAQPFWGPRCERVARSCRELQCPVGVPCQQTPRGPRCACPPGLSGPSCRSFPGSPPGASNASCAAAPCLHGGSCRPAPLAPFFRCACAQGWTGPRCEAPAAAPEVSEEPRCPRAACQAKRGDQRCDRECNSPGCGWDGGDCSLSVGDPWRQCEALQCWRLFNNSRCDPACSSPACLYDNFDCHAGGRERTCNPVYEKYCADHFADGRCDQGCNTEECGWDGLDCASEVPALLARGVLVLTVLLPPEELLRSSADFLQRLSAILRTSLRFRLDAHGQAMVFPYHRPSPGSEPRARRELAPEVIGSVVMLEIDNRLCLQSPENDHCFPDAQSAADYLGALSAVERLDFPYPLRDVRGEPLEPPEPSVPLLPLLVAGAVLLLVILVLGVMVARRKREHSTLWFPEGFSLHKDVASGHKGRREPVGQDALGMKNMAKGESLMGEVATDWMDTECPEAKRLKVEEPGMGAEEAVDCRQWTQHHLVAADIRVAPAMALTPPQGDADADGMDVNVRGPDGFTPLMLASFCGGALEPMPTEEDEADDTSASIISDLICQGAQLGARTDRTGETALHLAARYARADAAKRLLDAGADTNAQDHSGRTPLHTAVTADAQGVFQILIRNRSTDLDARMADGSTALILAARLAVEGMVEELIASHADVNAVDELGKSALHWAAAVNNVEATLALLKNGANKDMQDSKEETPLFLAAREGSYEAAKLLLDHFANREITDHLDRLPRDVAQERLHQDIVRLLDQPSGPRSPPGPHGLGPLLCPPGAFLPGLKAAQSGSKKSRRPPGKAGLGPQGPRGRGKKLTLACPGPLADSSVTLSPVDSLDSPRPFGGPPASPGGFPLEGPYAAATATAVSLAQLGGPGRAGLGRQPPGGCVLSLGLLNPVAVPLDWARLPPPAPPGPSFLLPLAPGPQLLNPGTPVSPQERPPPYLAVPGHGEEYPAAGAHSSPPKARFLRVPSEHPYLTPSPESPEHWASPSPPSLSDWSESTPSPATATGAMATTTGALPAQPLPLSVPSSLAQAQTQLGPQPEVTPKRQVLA

For `C[C@@H]1NC(=O)CC=C[C@@H](C)[C@@H]2C=C[C@H](O)[C@@H](COC(=O)[C@H](C)NC(=O)CC=C[C@@H](C)[C@@H]3C=C[C@H](O)[C@@H](COC1=O)O3)O2`, the composite z-score in assay [1] was 0.0027; in assay [5] it was -0.178; in [7] it was -0.221; in assay [8] it was 0.464; in assay [9], 0.108; in assay [10] it was -0.0262. The composite z-score in [11] is 0.231; in assay [12], -0.555; in assay [13], -0.925; in assay [15], 0.544; in assay [16], 0.217; in assay [17], 0.418. The composite z-score in assay [18] was found to be 0.632; in [19], 0.849; in [20], 0.0277. Moreover, the z-score in [2] is -1.07 (inactive); in [3], -2.24 (inactive); in assay [4], -0.764 (inactive); in assay [6] it was 0.602 (inactive); in assay [14], -1.61 (inactive).
For the compound `O=C1c2ccccc2[C@](Cc2ccccc2I)(C(=O)O)[C@H](c2ccc(CO)cc2)N1C1CCCCC1`, the composite z-score in assay [1] stood at 1.54; in [5] it was 2.56; in assay [7] it was 0.143; in [8], 0.597; in [9], 1.01; in [10], 0.252. In addition, the composite z-score in assay [11] is 1.31; in [12], 0.94; in [13], 1.05; in assay [15], 1.28; in assay [16], 1.28; in assay [17], 0.947. The composite z-score in assay [18] amounted to 1.06; in assay [19], 0.16; in [20], 0.198. For the same compound, the z-score in assay [2] is -0.602 (inactive); in [3], -2.37 (inactive); in assay [4], -0.997 (inactive); in [6], 2.51 (inactive); in assay [14], -1.32 (inactive).
In the case of `COC(=O)c1ccc(C#CC(NP(=O)(c2ccccc2)c2ccccc2)c2ccccc2)cc1` (stereo not given), the composite z-score in assay [1] is -0.362; in [5] it was 3.14; in assay [7] it was 0.594; in assay [8], -0.0434; in assay [9], 1.05; in assay [10] it was 0.093. The composite z-score is -0.179 in [11]; 1.2 in [12]; 1.38 in assay [13]; 0.847 in assay [15]; -0.245 in assay [16]; 1.77 in [17]. Moreover, the composite z-score in [18] was 1.7; in [19] it was 0.567; in assay [20], 1.76. Besides, the z-score in assay [2] was -0.664 (inactive); in assay [3], -11.5 (active); in assay [4], 1.25 (inactive); in assay [6], 0.0037 (inactive); in assay [14], 5.42 (inactive).
As for `[N-]=[N+]=NCc1ccccc1C[C@]1(C(N)=O)N=C(c2ccc(OCCCO)cc2)O[C@H]1c1ccccc1CN=[N+]=[N-]`, the composite z-score in [1] came out at 1.32; in assay [5], 3; in [7], 0.544; in assay [8] it was 0.0263; in assay [9], 0.904; in [10] it was 0.145. The composite z-score in assay [11] is 1.49; in assay [12], 1.51; in assay [13], 1.29; in assay [15], 0.72; in [16] it was 0.265; in assay [17] it was -0.37. Also, the composite z-score is 0.186 in assay [18], -0.9 in assay [19] and 1.41 in [20]. Besides, the z-score is -2.38 (inactive) in [2]; -2.11 (inactive) in assay [3]; -0.525 (inactive) in assay [4]; -0.0236 (inactive) in [6]; -1.63 (inactive) in assay [14].
On to `COc1ccc([C@H]2C[C@H]3C(Br)=C[C@]2(OC)C(=O)[C@]32CO2)cc1`, for which the composite z-score in assay [1] was -0.378; in assay [5], -0.288; in assay [7], -0.159; in assay [8], 0.145; in assay [9] it was 0.372; in assay [10], -0.151. For the same compound, the composite z-score in [11] is 0.488; in [12], -0.0499; in assay [13], 0.348; in assay [15], 1.05; in [16] it was 0.083; in assay [17], -0.0387. For the same compound, the composite z-score in [18] was -0.0092; in assay [19] it was 0.239; in assay [20], 0.504. Moreover, the z-score is -0.714 (inactive) in assay [2]; -3.14 (inactive) in [3]; -0.577 (inactive) in assay [4]; -0.987 (inactive) in assay [6]; 1.49 (inactive) in assay [14].

Source of the values: PubChem BioAssay.
